The values that follow come from PubChem BioAssay AID1861 (The Scripps Research Institute Molecular Screening Center, 2009).

A word on the inhibition: it is the change of the read-out against control, counted positive when it falls.

Screen size: about 290,000 compounds; about 3,100 (1.1%) were called active. No stated cut-off is given here; in the data, active means inhibition above about 16% (passing the limit was not always enough); inactive means the rest. The list comes from a sample in which actives are over-represented; it also holds similar structures and randomly drawn compounds.

The target of this experiment is Neuropeptides B/W receptor type 1 (Homo sapiens) (UniProt P48145). As to the kind of experiment: GPR7 receptor antagonists, primary screen, cell-based, fluorescence, single concentration (AID 1861).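 Further: cells stimulated with the agonist NPW; 0% = agonist with vehicle and 100% = vehicle without agonist.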 As to conditions: GPR7-expressing cells, fluorescence antagonist assay; at 4.4 µM; hits give high values.
Neuropeptides B/W receptor type 1 (Homo sapiens), sequence (P48145 whole entry, looked up): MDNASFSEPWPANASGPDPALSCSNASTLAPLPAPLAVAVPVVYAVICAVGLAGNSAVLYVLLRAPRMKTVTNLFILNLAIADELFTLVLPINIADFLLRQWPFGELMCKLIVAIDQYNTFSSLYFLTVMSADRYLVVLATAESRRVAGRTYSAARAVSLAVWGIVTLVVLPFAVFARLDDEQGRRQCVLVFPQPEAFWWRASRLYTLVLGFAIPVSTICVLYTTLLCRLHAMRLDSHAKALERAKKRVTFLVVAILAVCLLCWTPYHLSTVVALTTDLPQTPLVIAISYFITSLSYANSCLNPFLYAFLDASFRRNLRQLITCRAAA
Turning to `O=C(c1ccco1)N1CCN(Cc2cccc(C(F)(F)F)c2)CC1`, the inhibition is -13.2% (inactive). The value for `CC1CCN(S(=O)(=O)c2ccc(S(=O)(=O)NCc3ccco3)cc2)CC1` was 19.6% (active). The value for `CCOCCCNC(=O)c1ccc(CS(=O)(=O)c2cccc(C(F)(F)F)c2)o1` was 6.51% (inactive); that for `COc1cccc(C(=O)NNC(=O)c2cccc(F)c2)c1` was -2.7% (inactive). The value for `O=C(CN1C(=O)/C(=C\c2ccc(C(F)(F)F)cc2)Sc2ccccc21)NCc1ccco1` was 5.13% (inactive); that for `N#CC1=C(SCc2ccc(C#N)cc2)N=C(N)C(c2nc(-c3ccccc3)cs2)C12CCCCC2` (configuration not stated) was 28.4% (active); that for `CC1C(=O)Nc2ccccc2N1C(=O)c1ccc(F)cc1F` (configuration not stated) was -4.79% (inactive). Regarding `CCCCCCn1c(CN2CCCCC2)nc2c1c(=O)n(C)c(=O)n2C`, the inhibition was 0.86% (inactive). The value for `O=S1(=O)CCO[C@H]2Cc3ccccc3[C@H]2N1Cc1ccccc1` was -8.66% (inactive). Then `COc1ccc(NC(=O)c2cc(-c3ccc(C)cc3)on2)cc1`, with -12.6% (inactive); and `CCOc1cc2[nH]c(=S)n(Cc3ccc(C(=O)N4CCN(C)CC4)cc3)c(=O)c2cc1OCC`, with 2.37% (inactive); and `COc1cc(NC(=O)CN2C(=O)NC(C)(c3ccc(OC(F)F)cc3)C2=O)cc(OC)c1OC` (configuration not stated), with 25.8% (active). The value for `O=C(NCCc1ccccc1)C1CC1` was -22.6% (inactive).

`COc1cccc(NC(=O)CN2CCN(c3nc(-c4cccc(OC)c4)cs3)CC2)c1`: the inhibition is -9.85% (inactive). Then `CC1CN(C(=O)CCC(=O)NC2CCN(Cc3ccccc3)CC2)c2ccccc2O1` (configuration not stated), with -0.83% (inactive); and `COc1ccc(NS(=O)(=O)c2ccc(NC(=S)NC(=O)CC(C)C)cc2)cc1`, with 24.2% (active); and `CCc1ccc(OCC(O)CN2CCN(CCO)CC2)cc1` (configuration not stated), with -19.8% (inactive). Then `Cc1nonc1NC(=O)c1oc2ccccc2c1C`, with -9.19% (inactive); and `Cc1cc(-c2n[nH]c(=S)n2/N=C/C(Br)=C/c2ccccc2)n[nH]1`, with 4.93% (inactive). As to `O=C(Cc1ccc(Cl)cc1)NC(=S)Nc1ccccc1O`, the inhibition was 80.2% (active). Then `O=C(NCc1nnc(SCC(=O)N2CCCCCC2)o1)c1ccc(F)cc1`, with -18.2% (inactive). Turning to `O=C(NCCCN1CCCCC1)c1ccc2c(c1)NC(=O)C(N1CCOCC1)S2` (configuration not stated), the inhibition is -14.1% (inactive). The value for `N#Cc1ccc(CSc2ncccn2)cc1` was 3.62% (inactive); that for `O=C(CSc1nc2cccnc2n1Cc1ccccc1)N1CCc2ccccc21` was -12% (inactive).

Regarding `Cc1ccccc1N1CC(C(=O)Nc2ccc3c(c2)OCO3)CC1=O` (configuration not stated), the inhibition is -9.07% (inactive). Then `CC(=O)N1c2ccc(S(=O)(=O)N3CCCC(C(=O)Nc4cccc(Cl)c4)C3)cc2CC1C` (configuration not stated), with 2.68% (inactive). The value for `COc1ccc(-c2nc3c(s2)CCc2onc(-c4ccc(OC)cc4)c2-3)cc1` was -14.6% (inactive). As to `CCOc1ccc(N=C2SC(C(=O)O)CC(=O)N2C)cc1` (configuration not stated), the inhibition was -6.69% (inactive). The value for `Cc1nn(CC(=O)NCC2CCCO2)c(=O)c2cc3ccccc3n12` (configuration not stated) was 2.04% (inactive); that for `COc1ccc(C)cc1NC(=O)Nc1ccccc1SC` was -7.07% (inactive). In the case of `CC(=O)N1CCCc2cc(S(=O)(=O)N3CCCC(C(=O)N4CCN(c5cccc(Cl)c5)CC4)C3)ccc21` (configuration not stated), the inhibition is 35.7% (active). Then `C=CCNC(=O)COC(=O)c1ccccc1C(=O)N(C)C1CCCCC1`, with 23.4% (active); and `Cn1c2ccc(F)cc2c2nnc(NN)nc21`, with -11.3% (inactive); and `Cc1ccc(NS(=O)(=O)c2ccc(-c3ccc(=O)[nH]n3)o2)c(C)c1`, with -0.17% (inactive). Regarding `COc1cc(OC)c(OC)cc1/C=N/Nc1ncnc2c1[nH]c1ccc(C)cc12`, the inhibition was -19.8% (inactive). The value for `Cc1cccc(NC(=O)C(C)SCc2ccccc2)c1` (configuration not stated) was -8.07% (inactive). Regarding `O=C(Nc1cccc2ccccc12)c1onc2c1CCCC2`, the inhibition was -5.72% (inactive). As for `Cc1ccccc1Nc1nnc(SCC(=O)c2cc3ccccc3o2)s1`, the inhibition was 28% (active). Then `CC1CCN(S(=O)(=O)c2ccc(S(=O)(=O)NCc3cccnc3)cc2)CC1`, with -1.72% (inactive); and `Cc1ccc2nc(Nc3ccccc3)cc(C)c2c1`, with -2.1% (inactive). On to `O=[N+]([O-])c1ccc(NC(=S)N2CCN(c3ccccn3)CC2)cc1`, for which the inhibition is -5.44% (inactive). Then `OC(CN1C2=NCCCN2c2ccccc21)c1ccc(Br)cc1` (configuration not stated), with 13.8% (inactive). Then `COc1ccc(OC)c(NC(=O)CN(C)CCOc2ccc(Br)cc2)c1`, with 17.7% (inactive); and `CCOc1ccc(N/C(N)=N/c2nc(C)c(C)c(=O)[nH]2)cc1`, with 6% (inactive). Consider `COc1cc(CNC2CCCCC2)c(Br)cc1OC1CCCC1`, for which the inhibition is -7.35% (inactive). Then `COCC(=O)N1CCCC(C(=O)c2ccc(C(F)(F)F)cc2)C1` (configuration not stated), with -16.7% (inactive). Then `O=C(CN(C(=O)CNC(=O)c1cccs1)c1cccc(F)c1)NC1CCCCC1`, with 7.46% (inactive); and `O=C(NCc1ccco1)c1nc2ncccn2n1`, with -0.52% (inactive); and `COC(=O)CN1C(=O)C(C)(C)Oc2ccc(C(=O)Nc3cccc(OC)c3)cc21`, with -8.64% (inactive). Then `O=C(c1cc2ccccc2o1)N1CCN(Cc2ccccc2)CC1`, with -6.86% (inactive); and `Cc1ccccc1NC(=S)NC(=O)Cc1ccc(Cl)cc1`, with 56.5% (active). Consider `Nc1cccc2c1C(=O)N(Cc1nnc(-c3ccccc3Br)o1)C2=O`, for which the inhibition was -16% (inactive). For `Cc1cccc(N2CCN(C(=O)COCc3cc(-c4ccc5c(c4)OCO5)on3)CC2)c1C`, the inhibition is 14% (inactive). The value for `Cc1nn(C)c(Oc2ccccc2)c1[N+](=O)[O-]` was -4.53% (inactive). Then `O=C(NCc1ccccc1Cl)C1CCN(S(=O)(=O)c2cccc3nonc23)CC1`, with -5.03% (inactive); and `Cc1cc2c(cc1C)N(Cc1ccccc1)C1=NCCCN12`, with 23.7% (active). Then `CC(NS(=O)(=O)c1ccc(Br)cc1)C(=O)NCC1CCCO1` (configuration not stated), with -6% (inactive); and `COc1cccc(NC(=O)c2ccc(Cn3cc([N+](=O)[O-])cn3)o2)c1`, with -2.16% (inactive); and `CN(CC(=O)Nc1ccccc1C(F)(F)F)C(=O)Cc1ccccc1F`, with -10.8% (inactive).

`COc1ccc(C(=O)NC(C)c2nccs2)cc1OC1CCN(C(C)C)CC1` (configuration not stated): the inhibition is -9.73% (inactive).

As for `CCSc1nsc(NC(=O)Nc2cccc(C(C)=O)c2)n1`, the inhibition is 37.1% (active).

For the compound `Cc1ccc(SCc2c(C(=O)N/N=C/c3cccnc3)nnn2-c2nonc2N)cc1`, the inhibition was -12% (inactive). Then `O=C(COc1ccc(Cl)cc1)N1CCN(c2cccc(C(F)(F)F)c2)CC1`, with -8.3% (inactive); and `CNS(=O)(=O)c1cccc(C(=O)NCC2CCCCC2)c1`, with 5.35% (inactive); and `COc1ccc(C2(C)NC(=O)N(CC(=O)c3ccc4c(c3)OCO4)C2=O)cc1` (configuration not stated), with 0.08% (inactive). Then `CN(c1cccc(NC(=O)Nc2ccc(Cl)cc2)c1)S(C)(=O)=O`, with 35.6% (active). The value for `CC(=O)Nc1ccc(OCC(O)CN2CCN(c3ccccc3Cl)CC2)cc1` (configuration not stated) was 13% (inactive).
